Results filed as inconclusive are left out. Where a call stands in place of a potency, no number is given. Calls of active or inactive are those of the source. Calls follow the shape of the full dose curve.

The target of the first assay is Acetylcholinesterase (Homo sapiens) (UniProt P22303). Put plainly: Acetylcholinesterase (AChE) small molecule antagonists: colormetric cell-based qHTS assay (AID 1347395). Also: nearly all actives have a fitted effect of over 30% in size. Conditions: SH-SY5Y cells AChE activity, colorimetric (Ellman); series mostly up to 115 µM. The essentials: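 Cells (SH-SY5Y, 2,000 per well) are seeded and left overnight at 37 C. Compound is added for 30 min, then DTNB and acetylthiocholine for a further 90 min at 37 C before absorbance-based thiocholine detection.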
Acetylcholinesterase (Homo sapiens), sequence (P22303 whole entry, looked up): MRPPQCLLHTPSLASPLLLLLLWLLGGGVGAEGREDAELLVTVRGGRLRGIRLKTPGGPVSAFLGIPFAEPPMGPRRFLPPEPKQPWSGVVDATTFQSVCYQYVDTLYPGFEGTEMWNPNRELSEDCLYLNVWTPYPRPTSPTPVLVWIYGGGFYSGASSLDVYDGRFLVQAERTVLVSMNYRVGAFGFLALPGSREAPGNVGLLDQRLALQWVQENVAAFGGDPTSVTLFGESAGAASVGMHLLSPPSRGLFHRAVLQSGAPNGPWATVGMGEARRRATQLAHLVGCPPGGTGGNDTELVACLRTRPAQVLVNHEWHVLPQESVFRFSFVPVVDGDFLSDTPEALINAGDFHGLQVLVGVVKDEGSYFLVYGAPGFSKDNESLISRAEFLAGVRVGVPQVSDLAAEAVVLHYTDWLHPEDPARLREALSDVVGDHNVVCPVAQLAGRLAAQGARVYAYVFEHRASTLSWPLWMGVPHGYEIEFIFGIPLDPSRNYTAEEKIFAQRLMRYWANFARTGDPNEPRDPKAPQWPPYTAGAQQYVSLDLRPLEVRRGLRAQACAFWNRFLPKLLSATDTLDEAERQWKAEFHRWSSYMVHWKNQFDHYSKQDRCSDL
As to `CCCCCC(=O)OCC`, the Potency entry is “inactive”.
In the case of `OCCOCC#CCOCCO`, the Potency result is “inactive”.
Regarding `CCOC(=O)CCC(=O)OCC`, the Potency entry was “inactive”.
As to `CCCCNS(=O)(=O)c1ccccc1`, the Potency result was “inactive”.
For the compound `CCc1nnc(NS(=O)(=O)c2ccc(N)cc2)s1`, the Potency entry was “inactive”.
Still for that read-out and setting: the entry for `OB(O)O` is “inactive”; for `CC(C)(C)NC(=O)[C@H]1CC[C@H]2[C@@H]3CC[C@H]4NC(=O)C=C[C@]4(C)[C@H]3CC[C@]12C` it is “inactive”; for `c1ccc2scnc2c1` it is “inactive”.
Turning to `CC(=O)Nc1ccc(N)cc1`, the Potency entry was “inactive”.
Still for that read-out and setting: the entry for `Cc1cccc(C)c1NC(=O)CC12CCCN1CCC2` is “inactive”; for `C/C(C=O)=C\c1ccccc1` it is “inactive”.
On to `CC1(C)[C@@H]2CC[C@@]1(C)C(=O)C2`, for which the Potency result is “inactive”.
Turning to `Cc1cc(O)c(C(C)(C)C)cc1Sc1cc(C(C)(C)C)c(O)cc1C`, the Potency entry was “inactive”.
The same measure, in the same setting: with `CC1(C)C(O)C(C)(C)C1O` (stereo unspecified) the entry was “inactive”; with `CCCC(C)CC` (stereo unspecified), “inactive”.
Take `Cn1cc(S(C)=O)c(=O)c2ccc(F)cc21` (stereo unspecified): the Potency entry is “inactive”.

For the next assay the target is unchanged. Put plainly: Acetylcholinesterase (AChE) small molecule antagonists: enzyme-based qHTS assay (AID 1347397). Also: nearly all actives have a fitted effect of over 55% in size. Also: potency is read from the fitted curve at half-maximal effect. Conditions: Potency: AChE enzyme activity inhibition; outcome: AChE enzyme activity inhibition; series mostly up to 115 µM. The essentials:
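First, recombinant human AChE (50 mU/mL as dispensed) received test compound or DMSO. Second, plates stood 30 min at room temperature. Third, DTNB and acetylthiocholine were added, followed by 10 min at room temperature and colorimetric detection.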
A general note: Quantitative high-throughput screening tests each substance at several concentrations.
On to `CCN(CCO)c1cccc(C)c1`, for which the Potency entry was “inactive”.
On the same count and under the same terms, with `O=C(O)CCCCCC(=O)O` the entry was “inactive”; with `CC(C)(C)CC(C)(C)N`, “inactive”; with `CC(C)CCCCCOC(=O)CCS`, “inactive”.
Still for that read-out and setting: with `O=S(=O)(O)c1ccc2ccccc2c1` the entry was “inactive”; with `CC#C[C@]1(O)CC[C@H]2[C@@H]3CCC4=CC(=O)CCC4=C3[C@@H](c3ccc(N(C)C)cc3)C[C@@]21C`, “inactive”.
The same measure, in the same setting: the entry for `N#Cc1ccc(CC(=O)c2cccc(C(F)(F)F)c2)cc1` is “inactive”.
For `Cc1ccncc1`, the Potency entry is “inactive”.
On to `CC(=O)OC(C)C`, for which the Potency entry was “inactive”.
As to `CC1Cc2ccccc2N1NC(=O)c1ccc(Cl)c(S(N)(=O)=O)c1` (stereo unspecified), the Potency entry was “inactive”.
The same measure, in the same setting: with `SCCc1cnccn1` the entry was “inactive”.
On the same count and under the same terms, with `CNS(=O)(=O)c1cc(C(=O)N2CCC(CCN3C4CCC3CC(n3c(C)nc5ccccc53)C4)(c3cccc(F)c3)CC2)c(Cl)cc1F` (stereo unspecified) the entry was “inactive”; with `C1=C\CC/C=C\CC/1`, “inactive”.
In the case of `CCOc1cc(OCC)c(C(C)=O)cc1OCC`, the Potency result was “inactive”.
Same read-out and setting: with `NCCCCCCN` the entry was “inactive”; with `CC(C)(Oc1ccc(CCNC(=O)c2ccc(Cl)cc2)cc1)C(=O)O`, “inactive”; with `O=Cc1ccc(CO)o1`, “inactive”.
On the same count and under the same terms, with `CC(C)(C)C1=CC(=O)C(C(C)(C)C)=CC1=O` the entry was “inactive”; with `CCOC(=O)[C@H](CCc1ccccc1)N[C@@H](C)C(=O)N1CCC[C@H]1C(=O)O`, “inactive”; with `COC1=C(OC)C(=O)C(CCCCCCCCCCO)=C(C)C1=O`, “inactive”.
As to `CC(CNC1CCCCC1)OC(=O)c1ccccc1` (stereo unspecified), the Potency result was “inactive”.
The same measure, in the same setting: with `C=C(C)c1cccc(C(=C)C)c1` the entry was “inactive”; with `O=C(c1ccc(O)cc1)c1ccc(O)c(O)c1O`, “inactive”; with `C[CH2][Ge]([Cl])([CH2]C)[CH2]C`, “inactive”.
The same measure, in the same setting: with `CCCCCC(=O)OCC` the entry was “inactive”; with `OCCOCC#CCOCCO`, “inactive”; with `CCOC(=O)CCC(=O)OCC`, “inactive”.
On the same count and under the same terms, the entry for `CCCCNS(=O)(=O)c1ccccc1` is “inactive”; for `CCc1nnc(NS(=O)(=O)c2ccc(N)cc2)s1` it is “inactive”; for `OB(O)O` it is “inactive”.
For `CC(C)(C)NC(=O)[C@H]1CC[C@H]2[C@@H]3CC[C@H]4NC(=O)C=C[C@]4(C)[C@H]3CC[C@]12C`, the Potency result is “inactive”.
The same measure, in the same setting: with `c1ccc2scnc2c1` the entry was “inactive”.
In the case of `CC(=O)Nc1ccc(N)cc1`, the Potency entry is “inactive”.
Still for that read-out and setting: the entry for `Cc1cccc(C)c1NC(=O)CC12CCCN1CCC2` is “inactive”.
For `C/C(C=O)=C\c1ccccc1`, the Potency entry is “inactive”.
For the compound `CC1(C)[C@@H]2CC[C@@]1(C)C(=O)C2`, the Potency result was “inactive”.
As for `Cc1cc(O)c(C(C)(C)C)cc1Sc1cc(C(C)(C)C)c(O)cc1C`, the Potency is 28.2 µM (active).
On the same count and under the same terms, with `CC1(C)C(O)C(C)(C)C1O` (stereo unspecified) the entry was “inactive”.
In the case of `CCCC(C)CC` (stereo unspecified), the Potency entry was “inactive”.
The same measure, in the same setting: with `Cn1cc(S(C)=O)c(=O)c2ccc(F)cc21` (stereo unspecified) the entry was “inactive”.

Another assay shares this target. Briefly: Acetylcholinesterase (AChE) small molecule antagonists: fluorescence cell-based qHTS assay (AID 1347398). Also: nearly all actives have a fitted effect of over 50% in size. Also: potency is read from the fitted curve at half-maximal effect. Conditions: SH-SY5Y cells; Potency: AChE activity; outcome: AChE activity; series mostly up to 115 µM. The essentials:
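Homogeneous quantitative HTS format. SH-SY5Y cells seeded at 2,000 per well settle overnight at 37 C. Compound pretreatment runs 30 min (37 C, 5% CO2); substrate/probe mix then reacts 40 min at RT before reading 490/520 nm.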
Regarding `CCN(CCO)c1cccc(C)c1`, the Potency entry is “inactive”.
On the same count and under the same terms, with `O=C(O)CCCCCC(=O)O` the entry was “inactive”.
In the case of `CC(C)(C)CC(C)(C)N`, the Potency entry is “inactive”.
As for `CC(C)CCCCCOC(=O)CCS`, the Potency result is “inactive”.
Same read-out and setting: the entry for `O=S(=O)(O)c1ccc2ccccc2c1` is “inactive”; for `CC#C[C@]1(O)CC[C@H]2[C@@H]3CCC4=CC(=O)CCC4=C3[C@@H](c3ccc(N(C)C)cc3)C[C@@]21C` it is “inactive”.
In the case of `N#Cc1ccc(CC(=O)c2cccc(C(F)(F)F)c2)cc1`, the Potency entry was “inactive”.
Regarding `Cc1ccncc1`, the Potency entry was “inactive”.
Same read-out and setting: the entry for `CC(=O)OC(C)C` is “inactive”; for `CC1Cc2ccccc2N1NC(=O)c1ccc(Cl)c(S(N)(=O)=O)c1` (stereo unspecified) it is “inactive”; for `SCCc1cnccn1` it is “inactive”.
The same measure, in the same setting: with `CNS(=O)(=O)c1cc(C(=O)N2CCC(CCN3C4CCC3CC(n3c(C)nc5ccccc53)C4)(c3cccc(F)c3)CC2)c(Cl)cc1F` (stereo unspecified) the figure was 7.96 µM (active); with `C1=C\CC/C=C\CC/1`, “inactive”; with `CCOc1cc(OCC)c(C(C)=O)cc1OCC`, “inactive”.
With `NCCCCCCN`, the Potency entry is “inactive”.
On the same count and under the same terms, the entry for `CC(C)(Oc1ccc(CCNC(=O)c2ccc(Cl)cc2)cc1)C(=O)O` is “inactive”; for `O=Cc1ccc(CO)o1` it is “inactive”; for `CC(C)(C)C1=CC(=O)C(C(C)(C)C)=CC1=O` it is “inactive”.
The same measure, in the same setting: with `CCOC(=O)[C@H](CCc1ccccc1)N[C@@H](C)C(=O)N1CCC[C@H]1C(=O)O` the entry was “inactive”; with `COC1=C(OC)C(=O)C(CCCCCCCCCCO)=C(C)C1=O`, “inactive”.
On to `CC(CNC1CCCCC1)OC(=O)c1ccccc1` (stereo unspecified), for which the Potency entry is “inactive”.
Same read-out and setting: the entry for `C=C(C)c1cccc(C(=C)C)c1` is “inactive”.
`O=C(c1ccc(O)cc1)c1ccc(O)c(O)c1O`: the Potency entry was “inactive”.
With `C[CH2][Ge]([Cl])([CH2]C)[CH2]C`, the Potency entry is “inactive”.
Still for that read-out and setting: with `CCCCCC(=O)OCC` the entry was “inactive”; with `OCCOCC#CCOCCO`, “inactive”; with `CCOC(=O)CCC(=O)OCC`, “inactive”.
Consider `CCCCNS(=O)(=O)c1ccccc1`, for which the Potency result was “inactive”.
On the same count and under the same terms, the entry for `CCc1nnc(NS(=O)(=O)c2ccc(N)cc2)s1` is “inactive”; for `OB(O)O` it is “inactive”.
On the same count and under the same terms, with `CC(C)(C)NC(=O)[C@H]1CC[C@H]2[C@@H]3CC[C@H]4NC(=O)C=C[C@]4(C)[C@H]3CC[C@]12C` the entry was “inactive”; with `c1ccc2scnc2c1`, “inactive”.
The same measure, in the same setting: the entry for `CC(=O)Nc1ccc(N)cc1` is “inactive”; for `Cc1cccc(C)c1NC(=O)CC12CCCN1CCC2` it is “inactive”; for `C/C(C=O)=C\c1ccccc1` it is “inactive”.
Turning to `CC1(C)[C@@H]2CC[C@@]1(C)C(=O)C2`, the Potency result is “inactive”.
Regarding `Cc1cc(O)c(C(C)(C)C)cc1Sc1cc(C(C)(C)C)c(O)cc1C`, the Potency result is “inactive”.
With `CC1(C)C(O)C(C)(C)C1O` (stereo unspecified), the Potency result is “inactive”.
Same read-out and setting: with `CCCC(C)CC` (stereo unspecified) the entry was “inactive”; with `Cn1cc(S(C)=O)c(=O)c2ccc(F)cc21` (stereo unspecified), “inactive”.
